From PubChem BioAssay
BCR signal inh: qHTS Assay to Find Inhibitors of Chronic Active B-Cell Receptor Signaling | ABC-DLBCL IkBa-CBG/CBR reporter, luminescence ratio, 4 h | Potency, µM (top dose mostly 46.1 µM), without a hit: at the top dose activity change, negative = inhibition, actives largely listed as inhibitors | actives 0.05% (n = 340,000) | AID 493014, 2011; active = well fitted inhibition curve with a large enough effect in the signal ratio, with a control signal flat, not every such curve was filed as active; inconclusive = small, poorly fitted or top-dose-only effect, or effect the other way, or a change in a side signal; the % refers to the signal ratio;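 also: plate controls were basal doxycycline-induced cells for no effect and cells given 10 µM MG132 for full effect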
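Doxycycline induced both beetle luciferases in TMD8 lymphoma cells; IKK-driven degradation limits the IkappaBalpha-fused green signal, while red luminescence normalises for cell number and nonspecific effects. Compounds tested up to 46 uM, 4 hrs.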
a7 integrin act: qHTS for Activators of Integrin-Mediated Alleviation for Muscular Dystrophy; Potency, µM (top dose mostly 38.3 µM), inactives show top-dose activation, actives largely listed as activators; alpha7betagal myoblasts, beta-gal FDG fluorescence, 48 h; AID 624291, 2012; actives 0.064% (n = 350,000);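 also: 100% = response of the positive control SU9516; nearly all actives have a fitted effect of over 60% in size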
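Alpha7betagal+/- myoblasts (passage 13) were plated 16-24 hr, then exposed to compounds (1:260 dilution of DMSO stock) for 48 hours at 37C. After MPER lysis, β-galactosidase reporter activity was read as FDG fluorescence (ex 480/em 540) after 30 minutes.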
Mito fusion act: qHTS Assay for Small Molecule Inhibitors of Mitochondrial Division or Activators of Mitochondrial Fusion; Potency, µM (series often up to 46.1 µM), without a hit: at the top dose growth rescue (activation), usual class: activators; actives 0.23% (n = 320,000); S. cerevisiae fusion-defective mutant growth rescue, CellTiterGlo 48 h; also: % of control where 0% means no effect; nearly all actives have a fitted effect of over 45% in size
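Read-out: ATP-based luminescence (CellTiterGlo, 10 min ambient) reporting growth of fusion-defective ts yeast after 48 hours at 37C on glycerol/ethanol YPEG medium in the presence of compound.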
RORgamma inh: qHTS for inhibitors of ROR gamma transcriptional activity. actives 5.4% (n = 310,000). AID 2551, 2010. Drosophila S2 Gal4-RORgamma UAS-luciferase reporter, 20 h. Potency, µM (series often up to 53.6 µM), for the others: at the top dose activity change, negative = inhibition, actives largely listed as inhibitors; also: % is scaled to controls: 0 for no effect and ±100 for the full control effect; nearly all actives have a fitted effect of over 60% in size
Target sequence (P51450 whole entry, looked up, the tested form may be a part): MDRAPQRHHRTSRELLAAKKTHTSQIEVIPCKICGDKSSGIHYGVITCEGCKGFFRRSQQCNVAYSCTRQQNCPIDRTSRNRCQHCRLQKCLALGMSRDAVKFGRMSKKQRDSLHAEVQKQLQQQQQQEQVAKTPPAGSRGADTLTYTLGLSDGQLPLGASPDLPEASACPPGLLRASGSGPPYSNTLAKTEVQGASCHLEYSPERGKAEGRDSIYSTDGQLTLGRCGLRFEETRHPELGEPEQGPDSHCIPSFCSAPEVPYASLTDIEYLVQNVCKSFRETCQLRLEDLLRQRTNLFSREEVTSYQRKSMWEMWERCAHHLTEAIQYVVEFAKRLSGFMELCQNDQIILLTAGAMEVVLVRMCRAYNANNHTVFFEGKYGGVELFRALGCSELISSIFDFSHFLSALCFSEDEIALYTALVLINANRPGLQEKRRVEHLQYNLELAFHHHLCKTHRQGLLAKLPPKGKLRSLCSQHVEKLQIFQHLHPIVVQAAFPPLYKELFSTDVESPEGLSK
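Read-out: Photinus luciferase luminescence; inhibitors lower reporter signal. Insect Schneider cells with Gal4-ROR gamma fusion under metallothionein promoter, UAS reporter; 700 uM final copper sulfate induction, 20 hr, ambient temperature.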
uPA surface inh: qHTS for Inhibitors of Cell Surface uPA Generation; Potency, µM (highest dose often 38.3 µM), for inactives: at the top dose activity change, negative = inhibition, hits mostly inhibitors; actives 0.31% (n = 330,000); cell surface uPA generation assay, qHTS; AID 540303, 2011; active = well fitted inhibition curve with a large enough effect; inconclusive = small, poorly fitted or top-dose-only effect; inactive = no such curve, though single readings can be large or run the other way; tested in mouse RAW 264.7 cells; also: % is scaled to controls: 0 for no effect and ±100 for the full control effect; nearly all actives have a fitted effect of over 55% in size
VP16 counter: VP16 counterscreen qHTS for inhibitors of ROR gamma transcriptional activity; Drosophila S2 Gal4-VP16 UAS-luciferase, luminescence, 20 h; Potency, µM (series often up to 53.6 µM), without a hit: top-dose activity, negative = inhibition, most hits filed as inhibitors; actives 3.5% (n = 310,000); AID 2546, 2010;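 also: Gal4-VP16 expression switched on by copper sulfate through the metallothionein promoter; % is scaled to controls: 0 for no effect and ±100 for the full control effect; nearly all actives have a fitted effect of over 50% in size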
Starred values were filed as active, the others as inactive; ? = inconclusive; nt = no result shown; [ ] = remark or other dose. The list is not random: actives were taken first. Their share in the collection is about 5.5%. Unless noted, calls follow the shape of the dose curve; as a rule, active = well fitted curve in the direction sought with a large enough effect; inconclusive = small, poorly fitted or top-dose-only effect, or another doubt; inactive = no such curve, though single readings can be large; an effect the other way counts as inactive or inconclusive. Potency is read from the fitted curve at half-maximal effect.

SMILES	BCR signal inh	a7 integrin act	Mito fusion act	RORgamma inh	uPA surface inh	VP16 counter
OCCNC(=S)Nc1ccc(Oc2ccccc2)cc1	1%	-4%	9%	-26%	16%	21%
Cc1ccc([N+](=O)[O-])c(C)c1	nt	nt	nt	0%	nt	-6%
S=C(NCc1ccco1)Nc1ccc(Br)cc1Cl	?	-21%	-4%	13µM*	1%	-25%
Cc1sc(Cc2nc(O)cs2)nc1-c1ccccc1	-3%	-22%	1%	11µM*	-1%	-27%
Cc1ccc(NS(=O)(=O)c2cccc(C(=O)NCCc3c[nH]c4ccccc34)c2)c(C)c1	?	-58%	-2%	?	3%	22µM*
CSc1ccccc1C(=O)Nc1nc2ccccc2[nH]1	?	20%	-5%	5µM*	-3%	?
CCCCCCN=C1CC(C)(C)CC(=O)/C1=C(/O)CCC	?	-11%	5%	4%	-2%	0%
N/C(=N\OC(=O)N1CCOCC1)c1ccc(Br)cc1	?	-53%	5%	-6%	10µM*	-1%
O=C(N/N=C\c1ccc(Cl)s1)C1COc2ccccc2O1 (centres undefined)	9%	36%	1%	0.63µM*	?	0.89µM*
Cc1cc(C)c(C)c(S(=O)(=O)N2CCN(c3ccc(O)cc3)CC2)c1C	-6%	-20%	?	-1%	-11%	0%
COc1cc(C(=O)NC(=S)Nc2ccc([N+](=O)[O-])cc2C)cc(OC)c1OC	-1%	27%	0%	?	-1%	?
CC1CC2C3CCC4=CC(=O)C=C[C@@]4(C)[C@]3(F)C(O)C[C@]2(C)[C@]1(O)C(=O)CO (some centres undefined)	nt	nt	nt	-12%	nt	5%
COc1ccc(OC)c(-c2oc3ccccc3c(=O)c2O)c1	-14%	-8%	-3%	7.1µM*	-11%	-28%
CC(=O)c1ccc(N(C(=O)CNC(=O)c2ccco2)C(C(=O)NC2CCCC2)c2cccnc2)cc1 (centres undefined)	1%	13%	-1%	-22%	-4%	5%
COc1ccc(OC)c(-n2c(=S)[nH]c3cc(C(=O)N(C)Cc4ccccc4)ccc3c2=O)c1	?	25%	-7%	13µM*	4%	?
CC(=O)C1=C(O)C(=O)N(c2ccccn2)C1c1ccccc1[N+](=O)[O-] (centres undefined)	0%	3%	-3%	-36%	-1%	-11%
O=C(NNC(=S)NCc1ccccc1)c1ccc(Br)o1	0%	-39%	-3%	8.9µM*	2.8µM*	-23%
CCCn1c(C(C)Nc2nc(-c3ccc(C)cc3)cs2)nc2ccccc21 (centres undefined)	-4%	10%	1%	5.6µM*	-22%	18µM*
O=C(CSc1ccccc1C(=O)N1CCCCC1)NCC1CCCCC1	-1%	42%	7%	2.5µM*	3%	9%
COc1ccccc1N1CCN(C(=O)c2cccc(S(=O)(=O)N3c4ccccc4CC3C)c2)CC1 (centres undefined)	nt	-43%	nt	nt	-10%	nt
C=CCSc1nnc(NC(=O)c2ccc3c(c2)OCCO3)s1	nt	12%	nt	nt	nt	nt
Cc1cc(C(=O)N2CCN(S(=O)(=O)c3ccccc3C#N)CC2)c(C)o1	-2%	-9%	-2%	nt	-1%	nt
CCSc1nc(CC)c2c(c1C#N)CCCC2	?	-20%	8.9µM*	-21%	5%	-5%
CCN(CC)C(=S)NC(=O)Cc1ccccc1	1%	-33%	-4%	6.3µM*	-1%	?
Cc1nc2ccccc2c(=O)n1NC(=O)/C=C/c1ccccc1Cl	0%	-30%	15%	-2%	-1%	-5%
Nc1ccc(C(=O)N/N=C/c2cn(Cc3ccccc3)c3ccccc23)cc1	?	-13%	-3%	11µM*	-4%	?
